Measured values published in PubChem BioAssay (Tox21).
Inconclusive results are not listed. Values without a mark were called inactive. Calls of active or inactive are those of the source. Calls come from the whole dose curve; as a rule, active = well fitted activation curve with a large enough effect; inconclusive = small, poorly fitted or top-dose-only effect; inactive = flat fitted curve, though single readings scatter. Non-standard residues stand in square brackets, D forms with d. Residues, ends and D or L forms follow the SMILES beside them. Orn = NCCC[C@H](N)C(=O)O

test: qHTS assay to identify small molecule phospholipidosis (PLD) inducers (AID 1259344); settings: HepG2 phospholipidosis, LipidTOX Red imaging, 24 h; series mostly up to 38.3 µM; PLD induction: at the top concentration
Outline: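 Phospholipidosis is scored by imaging LipidTOX-stained pits in HepG2 cells exposed to compound for 24 h at 37 C; pit counts and integrated intensities per well and per cell serve as outputs.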
% is set by controls: 0 for no effect and ±100 for the full control effect.

| SMILES | Potency | PLD induction |
| --- | --- | --- |
| CCC1OC(=O)C[C@@H](O)[C@H](C)[C@@H](O[C@@H]2O[C@H](C)C[C@H](N(C)C)[C@H]2O)[C@@H](CC=O)C[C@@H](C)C(=O)/C=C/[C@]2(C)OC2C1C (stereo not given in full) | inactive | – |
| C[C@@H]1C(=O)NC2=Nc3cccc(Cl)c3CN21 | – | 0.0716% |
| CC[C@H](C)C(=O)O[C@H]1CCC=C2C=C[C@H](C)[C@H](CC[C@@H]3C[C@@H](O)CC(=O)O3)[C@H]21 | – | -1.65% |
| C[C@H](Cc1ccc(O)c(O)c1)[C@@H](C)Cc1ccc(O)c(O)c1 | – | -1.08% |
| c1ccc2c(c1)OCC(CN1CCCCC1)O2 (stereo not given) | – | -0.257% |
| CC12CCC(C[N+](C)(CCC[N+](C)(C)C)C1)C2(C)C (stereo not given) | – | -0.0087% |
| CS(=O)(=O)c1ccc([C@@H](O)[C@@H](COC(=O)CN)NC(=O)C(Cl)Cl)cc1 | – | 0.141% |
| CC(=O)OCC(=O)[C@@]1(O)CC[C@H]2[C@@H]3C[C@H](C)C4=CC(=O)C=C[C@]4(C)[C@H]3[C@@H](O)C[C@@]21C | – | -0.177% |
| N[C@@H](Cc1cnc[nH]1)C(=O)O | – | -0.695% |
| O=S(=O)(O)O | – | -1.3% |
| O=C(O)Cc1nn(Cc2ccc(Br)cc2F)c(=O)c2ccccc12 | – | -1.23% |
| O=P(O)(O)C(O)(Cn1ccnc1)P(=O)(O)O | – | -1.58% |
| NC(=O)[C@@H]1C[C@]2(NC(=O)NC2=O)c2cc(F)ccc2O1 | – | -1.06% |
| CC(=O)N[C@@H](C=O)[C@H](O)[C@H](O)[C@@H](O)CO | inactive | – |
| Nc1nc(/C(=C/CC(=O)O)C(=O)N[C@@H]2C(=O)N3C(C(=O)O)=CCS[C@H]23)cs1 | – | -0.404% |
| O=C(O)CC(O)(CC(=O)O)C(=O)O | – | -0.895% [at 1.53 µM] |
| CSCC[C@H](NC(=O)[C@H](Cc1ccc(OS(=O)(=O)O)cc1)NC(=O)[C@@H](N)CC(=O)O)C(=O)NCC(=O)N[C@@H](Cc1c[nH]c2ccccc12)C(=O)N[C@@H](CCSC)C(=O)N[C@@H](CC(=O)O)C(=O)N[C@@H](Cc1ccccc1)C(N)=O | inactive | – |
| NC(N)=NCc1cccc(I)c1 | inactive | – |
| CC(C)=CCC/C(C)=C/CC/C(C)=C/CC/C(C)=C/CC1=C(C)C(=O)c2ccccc2C1=O | inactive | – |
| O=C(O)COc1ccc(C(=O)c2cccs2)c(Cl)c1Cl | inactive | – |

| SMILES | Potency | PLD induction |
| --- | --- | --- |
| CC(=NCc1ccccc1)c1ccccc1O | – | -0.47% |
| OCCCNc1ccccc1 | – | -0.547% |
| NC(N)=NCC1COC2(CCCCC2)O1 (stereo not given) | – | -0.62% [at 15.5 µM] |
| N=C(N)c1ccc(/C=C/c2ccc(C(=N)N)cc2O)cc1 | – | 3.81% |
| CCCOC(=O)c1ccccc1O | – | -0.293% |
| COC1[C@@H](O[C@@H]2O[C@H](C)[C@@H](O[C@H]3C[C@@](C)(O)[C@H](OC(=O)CC(C)C)[C@H](C)O3)[C@H](N(C)C)[C@H]2O)[C@@H](CC=O)C[C@@H](C)[C@@H](O)/C=C/C=C/C[C@@H](C)OC(=O)C[C@H]1OC(C)=O (stereo not given in full) | – | 0.0827% [at 15.5 µM] |
| CCCCCCCCCCCCCCCC[n+]1ccccc1 | – | -1.54% |
| CC[C@H]1OC(=O)[C@H](C)C(=O)[C@H](C)[C@@H](O[C@@H]2O[C@H](C)C[C@H](N(C)C)[C@H]2O)[C@](C)(OC)C[C@@H](C)C(=O)[C@H](C)[C@H]2N(CCCCn3cnc(-c4cccnc4)c3)C(=O)O[C@]12C | inactive | – |
| Cc1cnc(C(=O)O)c[n+]1[O-] | inactive | – |
| CC[C@@]1([C@@H]2O[C@@H]([C@H]3O[C@@](O)(CO)[C@H](C)C[C@@H]3C)C[C@@H]2C)CC[C@H]([C@]2(C)CC[C@]3(C[C@H](O)[C@@H](C)[C@@H]([C@@H](C)[C@@H](OC)[C@H](C)C(=O)O)O3)O2)O1 (stereo in doubt) | inactive | – |
| CC(C)C[C@@H]1NC(=O)[C@H](CCCN)NC(=O)[C@H](C(C)C)NC(=O)[C@@H]2CCCN2C(=O)[C@@H](Cc2ccccc2)NC(=O)[C@H](CC(C)C)NC(=O)[C@H](CCCN)NC(=O)[C@H](C(C)C)NC(=O)[C@@H]2CCCN2C(=O)[C@@H](Cc2ccccc2)NC1=O (cyclo(V[Orn]L[dF]PV[Orn]L[dF]P)) | – | -0.87% |
| CO/N=C(\C(=O)N[C@@H]1C(=O)N2C(C(=O)O)=C(COC(C)=O)CS[C@H]12)c1csc(N)n1 (stereo in doubt) | – | -0.456% |
| FC(F)(F)COCC(F)(F)F | – | 0.391% |
| CC(C)(O/N=C(\C(=O)N[C@@H]1C(=O)N2C(C(=O)[O-])=C(C[n+]3ccccc3)CS[C@H]12)c1csc(N)n1)C(=O)O | – | -0.632% [at 15.5 µM] |
| CO/N=C(\C(=O)N[C@@H]1C(=O)N2C(C(=O)O)=C(CSc3cnns3)CS[C@H]12)c1csc(N)n1 | – | -0.543% |
| Cc1c(N)nc([C@H](CC(N)=O)NC[C@H](N)C(N)=O)nc1C(=O)N[C@H](C(=O)N[C@H](C)[C@@H](O)[C@H](C)C(=O)N[C@H](C(=O)NCCc1nc(-c2nc(C(=O)NCCCCN=C(N)N)cs2)cs1)[C@@H](C)O)[C@@H](O[C@@H]1O[C@@H](CO)[C@@H](O)[C@H](O)[C@@H]1O[C@H]1O[C@H](CO)[C@@H](O)[C@H](OC(N)=O)[C@@H]1O)c1cnc[nH]1 | inactive | – |
| CN(C)CCc1c[nH]c2ccc(Cn3cncn3)cc12 | – | -0.941% |
| Nc1nc(NC2CC2)c2ncn([C@@H]3C=C[C@@H](CO)C3)c2n1 | – | -0.759% |
| O=C(O)/C=C/C(O)c1ccc(Cl)cc1 (stereo not given) | – | -0.396% |
| O=C(O)c1ccc(NC2OC[C@@H](O)[C@H](O)[C@H]2O)cc1 (stereo not given in full) | – | -0.158% |
